Laboratory results from PubChem BioAssay AID1159580 (chemical genetic matrix, 2015).
The whole screen tested about 5,500 compounds, of which about 2,000 (36%) were called active. Roughly 18% stayed inconclusive and do not appear here. Cut-off read from the data, not from the text of the source: active = normalized growth mostly below about 0.91 (no sharp cut-off); inconclusive = no clear call, values can overlap the other calls; inactive = mostly above about 0.92. The list shows a part of the results.

Assay: chemical genetic growth profiling, strain panel (AID 1159580);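 note: tested at 20 µM; growth read once vehicle control cultures reached saturation at 30 °C; 1 = growth at the plate median or of vehicle wells; lower values mean less growth of the strain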
Conditions: growth OD

Measured: normalized growth

CN[C@@H]1[C@H](OC2[C@H](O[C@H]3[C@H](O)[C@@H](O)[C@H](N=C(N)N)[C@@H](O)[C@@H]3N=C(N)N)O[C@@H](C)[C@]2(O)C=O)O[C@@H](CO)[C@H](O)[C@H]1O (stereo not given in full)
inactive: S. cerevisiae deletion strains, locus YKL009W, strain mrt4, hits give low values 1.03 | S. cerevisiae deletion strains, locus YKL068W, hits give low values 1 | S. cerevisiae deletion strains, locus YKL085W, strain MDH1 (second series), hits give low values 1 | S. cerevisiae deletion strains, locus YKL085W, strain MDH1, hits give low values 1 | S. cerevisiae deletion strains, locus YKL160W, strain elf1, hits give low values 1.02 | S. cerevisiae deletion strains, locus YKL190W, strain CNB1, hits give low values 0.997 | S. cerevisiae deletion strains, locus YKR001C, strain vps1, hits give low values 1.01 | S. cerevisiae deletion strains, locus YKR026C, strain gcn3, hits give low values 1 | S. cerevisiae deletion strains, locus YKR091W, strain srl3, hits give low values 1.01 | S. cerevisiae deletion strains, locus YLL001W, strain dnm1, hits give low values 1.03 | S. cerevisiae deletion strains, locus YLL026W, hits give low values 1.02 | S. cerevisiae deletion strains, locus YLL041C, strain sdh2, hits give low values 1 | S. cerevisiae deletion strains, locus YLR027C, strain aat2, hits give low values 1.02 | S. cerevisiae deletion strains, locus YLR039C, strain RIC1, hits give low values 0.997 | S. cerevisiae deletion strains, locus YLR058C, strain SHM2, hits give low values 1.01 | S. cerevisiae deletion strains, locus YLR102C, strain apc9, hits give low values 1.01 | S. cerevisiae deletion strains, locus YLR113W, strain HOG1, hits give low values 0.964 | S. cerevisiae deletion strains, locus YLR221C, strain rsa3, hits give low values 0.989 | S. cerevisiae deletion strains, locus YLR258W, strain gsy2, hits give low values 0.991 | S. cerevisiae deletion strains, locus YLR262C, strain YPT6 (second series), hits give low values 1.04 | S. cerevisiae deletion strains, locus YLR262C, strain YPT6, hits give low values 1.01 | S. cerevisiae deletion strains, locus YLR268W, strain sec22, hits give low values 1 | S. cerevisiae deletion strains, locus YLR320W, strain mms22, hits give low values 0.969 | S. cerevisiae deletion strains, locus YLR330W, strain CHS5, hits give low values 1 | S. cerevisiae deletion strains, locus YLR342W, strain FKS1 (second series), hits give low values 1.01 | S. cerevisiae deletion strains, locus YLR342W, strain FKS1, hits give low values 1.04 | S. cerevisiae deletion strains, locus YLR357W, strain rsc2, hits give low values 1.02 | S. cerevisiae deletion strains, locus YLR370C, strain arc18, hits give low values 1.02 | S. cerevisiae deletion strains, locus YLR371W, strain rom2, hits give low values 1.01 | S. cerevisiae deletion strains, locus YLR384C, strain iki3, hits give low values 1.01 | S. cerevisiae deletion strains, locus YLR418C, strain cdc73, hits give low values 1.02 | S. cerevisiae deletion strains, locus YML016C, strain PPZ1, hits give low values 1.02 | S. cerevisiae deletion strains, locus YML032C, strain rad52, hits give low values 1.01 | S. cerevisiae deletion strains, locus YML120C, strain ndi1, hits give low values 1.02 | S. cerevisiae deletion strains, locus YML124C, strain tub3, hits give low values 1.02 | S. cerevisiae deletion strains, locus YMR058W, strain fet3, hits give low values 1.02 | S. cerevisiae deletion strains, locus YMR078C, strain ctf18, hits give low values 1.02 | S. cerevisiae deletion strains, locus YMR125W, strain sto1, hits give low values 0.969 | S. cerevisiae deletion strains, locus YMR129W, hits give low values 1 | S. cerevisiae deletion strains, locus YMR205C, strain PFK2, hits give low values 1.02 | S. cerevisiae deletion strains, locus YMR223W, strain ubp8, hits give low values 1.02 | S. cerevisiae deletion strains, locus YMR231W, strain pep5, hits give low values 0.997 | S. cerevisiae deletion strains, locus YMR263W, strain SAP30, hits give low values 1.01 | S. cerevisiae deletion strains, locus YMR307W, strain GAS1, hits give low values 0.965 | S. cerevisiae deletion strains, locus YNL067W, strain RPL9B, hits give low values 1.01 | S. cerevisiae deletion strains, locus YNL071W, strain lat1, hits give low values 0.992 | S. cerevisiae deletion strains, locus YNL128W, strain TEP1, hits give low values 1.01 | S. cerevisiae deletion strains, locus YNL153C, strain GIM3, hits give low values 1.01 | S. cerevisiae deletion strains, locus YNL183C, strain NPR1, hits give low values 0.938 | S. cerevisiae deletion strains, locus YNL209W, strain ssb2, hits give low values 0.998 | S. cerevisiae deletion strains, locus YNL233W, strain BNI4, hits give low values 1.01 | S. cerevisiae deletion strains, locus YNL248C, strain rpa49, hits give low values 0.962 | S. cerevisiae deletion strains, locus YNL250W, strain rad50, hits give low values 1.02 | S. cerevisiae deletion strains, locus YNL271C, strain bni1, hits give low values 1.01 | S. cerevisiae deletion strains, locus YNL298W, strain CLA4, hits give low values 1.02 | S. cerevisiae deletion strains, locus YNL307C, strain MCK1, hits give low values 1.02 | S. cerevisiae deletion strains, locus YNL322C, strain KRE1 (second series), hits give low values 1 | S. cerevisiae deletion strains, locus YNR049C, strain mso1, hits give low values 0.999 | S. cerevisiae deletion strains, locus YNR052C, strain pop2, hits give low values 1 | S. cerevisiae deletion strains, locus YOL006C, strain TOP1, hits give low values 1.01 | S. cerevisiae deletion strains, locus YOL012C, strain htz1 1.07 | S. cerevisiae deletion strains, locus YOL147C, strain pex11, hits give low values 1.01 | S. cerevisiae deletion strains, locus YOR001W, strain rrp6, hits give low values 1.04 | S. cerevisiae deletion strains, locus YOR061W, strain CKA2, hits give low values 1.01 | S. cerevisiae deletion strains, locus YOR069W, strain VPS5, hits give low values 1.01 | S. cerevisiae deletion strains, locus YOR070C, strain gyp1, hits give low values 0.987 | S. cerevisiae deletion strains, locus YOR080W, strain dia2, hits give low values 1 | S. cerevisiae deletion strains, locus YOR083W, strain WHI5, hits give low values 0.989 | S. cerevisiae deletion strains, locus YOR106W, strain vam3, hits give low values 1.03 | S. cerevisiae deletion strains, locus YOR136W, strain idh2, hits give low values 1.02 | S. cerevisiae deletion strains, locus YOR144C, strain elg1, hits give low values 1.02 | S. cerevisiae deletion strains, locus YOR184W, strain ser1, hits give low values 1.03 | S. cerevisiae deletion strains, locus YOR231W, strain MKK1, hits give low values 0.979 | S. cerevisiae deletion strains, locus YOR265W, strain rbl2, hits give low values 1.01 | S. cerevisiae deletion strains, locus YOR270C, strain vph1, hits give low values 1.02 | S. cerevisiae deletion strains, locus YOR290C, strain snf2, hits give low values 0.977 | S. cerevisiae deletion strains, locus YOR316C, strain cot1, hits give low values 1.01 | S. cerevisiae deletion strains, locus YPL051W, strain arl3, hits give low values 1.01 | S. cerevisiae deletion strains, locus YPL055C, strain LGE1, hits give low values 1.01 | S. cerevisiae deletion strains, locus YPL078C, strain atp4, hits give low values 1.04 | S. cerevisiae deletion strains, locus YPL106C, strain sse1, hits give low values 0.987 | S. cerevisiae deletion strains, locus YPL240C, strain hsp82, hits give low values 1.01 | S. cerevisiae deletion strains, locus YPL241C, strain CIN2, hits give low values 1 | S. cerevisiae deletion strains, locus YPL256C, strain CLN2, hits give low values 0.976 | S. cerevisiae deletion strains, locus YPR119W, strain clb2, hits give low values 1.01 | S. cerevisiae deletion strains, locus YPR141C, strain kar3, hits give low values 1.01 | S. cerevisiae deletion strains, locus YPR163C, strain tif3, hits give low values 1.02 | S. cerevisiae deletion strains, locus YPR167C, strain met16, hits give low values 1.02 | S. cerevisiae deletion strains, strain wtn01, hits give low values 1.01 | S. cerevisiae strains, strain wild type, hits give low values 1.01
